A number with no mark means an inactive call. Active and inactive are the calls of the source. Calls follow the shape of the full dose curve.
Test: qHTS assay to identify small molecule agonists of the estrogen related receptor (ERR) signaling pathway from Tox21 library (AID 1224849); also: nearly all actives have a fitted effect of over 15% in size
Conditions: ERR reporter cell line, ONE-Glo luciferase, 18 h; series mostly up to 92.4 µM
In short: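 Cells carrying the ERR reporter were plated and allowed to settle for 6 h, exposed to library compounds for 18 h at 37 C, then lysed with ONE-Glo and luminescence measured.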
% is scaled to controls: 0 for no effect and ±100 for the full control effect.

Compound	activity change, positive = activation	outcome
Nc1ccc(/C=C/c2ccc(N)cc2S(=O)(=O)O)c(S(=O)(=O)O)c1	2.43% [at 0.349 µM]	–
COc1ccc(NS(=O)(=O)c2ccc(N)cc2)nn1	–	inactive
CC(C)C(=O)c1ccccc1	–	inactive
CCCCCCCCCCC	–	inactive
CC(Cl)COP(=O)(OCC(C)Cl)OCC(C)Cl (stereo not given)	–	inactive
CN(C)CCOCCN(C)CCO	–	inactive
CC(C)(CO)[C@@H](O)C(=O)NCCCO	–	inactive
C=CCOCC(CO)(COCC=C)COCC=C	–	inactive
Cc1ncc([N+](=O)[O-])n1CC(O)CCl (stereo not given)	–	inactive
CCN(CCO)c1cccc(C)c1	–	inactive
CN=C(NC#N)NCCSCc1csc(N=C(N)N)n1	–	inactive
CC1CCC(C(C)(C)S)C(=O)C1 (stereo not given)	–	inactive
O=CN1CCOCC1	–	inactive
Cc1c(C(C)C)c(=O)n(-c2ccccc2)n1C	–	inactive
CCCCCCCCCCCCCCCCCCN(C)C	–	inactive
O=C(O)CCNC(=O)c1ccccc1	–	inactive
O=c1[nH]c(=O)c2ccccc2o1	–	inactive
CCC1COC(=O)O1 (stereo not given)	–	inactive
Cc1cccc(NC(=S)N(C)C)c1	–	inactive
O=C(COCCOCCOCC(=O)Nc1c(I)cc(I)c(C(=O)O)c1I)Nc1c(I)cc(I)c(C(=O)O)c1I	–	inactive
C=CCOc1c(Br)cc(Br)cc1Br	–	inactive
NC(=O)NC(=O)Cc1ccccc1	–	inactive
CC(=O)/C=C/c1ccco1	–	inactive
CCCCCCCCC(=O)OCC	–	inactive
CCCCCCCCCCCCCCCCI	2.23% [at 19 µM]	–

From PubChem BioAssay (Tox21)
